Assay results as given in PubChem BioAssay AID588382 (National Center for Advancing Translational Sciences (NCATS), 2011).
Out of some 1,300 compounds screened, about 150 (12%) were called active. Entries that show only a call come without a potency. About 30% were inconclusive and are not listed. The sample holds actives, similar compounds and a random draw of the others, so the mix is not that of the screen. Calls follow the shape of the dose curve; as a rule, active = well fitted cell-killing curve with a large enough effect; inconclusive = small, poorly fitted or top-dose-only effect, or effect the other way; inactive = flat fitted curve, though single readings scatter.

assay: qHTS of small molecules that selectively kill Giardia lamblia: Hit Validation in HepG2 cytotox; details: cell viability; Potency: HepG2 cytotoxicity; series mostly up to 38.3 µM;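 also: compound exposure lasted overnight at 37 deg C; nearly all actives have a fitted effect of over 55% in size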
Procedure, shortened: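 HepG2 cells seeded and incubated overnight at 37 deg C, then 23 nL compound added by pintool and incubated overnight at 37 deg C. Viability read as ATP luminescence with ATPLite after 15 min at room temperature.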
Potency is read from the fitted curve at half-maximal effect.

Compound	Potency
CC(OC(=O)c1ccc([N+](=O)[O-])s1)C(=O)NC1CCCCC1C (configuration not stated)	inactive
COc1ccccc1C1OC2=C(Nc3ccc([N+](=O)[O-])cc3N2)C1=O (configuration not stated)	inactive
Cc1ccc(NC(=O)c2ccc([N+](=O)[O-])o2)cc1S(=O)(=O)N1CCOCC1	13.1 µM (active)
O=[N+]([O-])c1ncccc1Oc1nc(-c2cccnc2)nc2ccccc12	inactive
CCN(CC)C(=O)Cn1cc([N+](=O)[O-])cc1[N+](=O)[O-]	inactive
COc1ccccc1Nc1cc(C)nc2c(C)ccc([N+](=O)[O-])c12	inactive
O=C(CN1C(=O)c2ccccc2S1(=O)=O)c1ccc2c(c1)OCCO2	2.07 µM (active)
Cc1ncc([N+](=O)[O-])n1CCOC(=O)NC(Nc1ccc(F)cc1)C(Cl)(Cl)Cl (configuration not stated)	inactive
CC12CCC(C(=O)Nc3ncc([N+](=O)[O-])s3)(OC1=O)C2(C)C (configuration not stated)	inactive
NCCCn1c(C(=O)c2cc(Cl)c(N)c(Cl)c2)c2ccccc2[n+]1[O-]	inactive
CS(=O)(=O)N1CCN(c2ccc([N+](=O)[O-])c3cccnc23)CC1	inactive
O=[N+]([O-])c1ncn(Cc2c(Cl)cccc2Cl)n1	inactive
O=C(CNC(=O)c1ccccc1F)N/N=C/c1cc(Br)ccc1OCc1ccccc1	inactive
CC1(C)CC(N=c2cc(-c3ccccc3)oc3ccc(Cl)cc23)CC(C)(C)N1	8.26 µM (active)
COc1ccc(-c2nc(NCCCN(C)C)c3ccccc3n2)cc1	inactive
O=C1/C(=C/c2ccncc2)CCC/C1=C\c1ccncc1	4.14 µM (active)
CNN/C(N=Cc1ccc([N+](=O)[O-])s1)=N\S(=O)(=O)c1cc(C)c(Cl)cc1SCc1ccccc1	inactive
O=C(COc1cccnc1[N+](=O)[O-])Nc1cc(S(=O)(=O)N2CCCCC2)ccc1Cl	inactive
O=C1NC(=S)S/C1=C\C=C\c1ccc([N+](=O)[O-])o1	3.29 µM (active)
Cc1nc2cc(NC(=O)c3ccc([N+](=O)[O-])s3)ccc2s1	inactive
Cc1ccc([C@@H]2CC=C(C(=O)O)CN2S(=O)(=O)c2ccc(C)cc2)cc1	inactive
CCC(=O)N1CCN(c2ccc(NC(=O)c3ccc([N+](=O)[O-])o3)cc2)CC1	11.7 µM (active)
O=[n+]1c2c(n([O-])c3cc(Br)ccc31)CCCC2	inactive
Cc1nnc(SCc2ccc([N+](=O)[O-])cc2)[nH]c1=O	inactive

Compound	Potency
Nc1ncnc2c1ncn2C1O[C@H](CO)[C@@H](O)[C@@H]1O (some centres not stated)	inactive
O=C1NC(=O)/C(=C\c2ccc(Oc3ccc([N+](=O)[O-])cn3)cc2)S1	inactive
CN(C(=O)c1ccc(N2CCCCC2)c([N+](=O)[O-])c1)C1CCS(=O)(=O)C1 (configuration not stated)	inactive
N=NC(=O)c1ccccc1Nc1c(O)[nH]c2ccccc12	16.5 µM (active)
COc1ccc(-n2c(C)cc(C(=O)COc3ccc(C)nc3[N+](=O)[O-])c2C)cc1	inactive
Cc1ccc(OCC(=O)Nc2nc(C)c(Cl)cc2Cl)c([N+](=O)[O-])n1	inactive
O=[N+]([O-])c1ccc(/C=C/C2=NN(c3ccccc3)C(c3ccco3)C2)o1 (configuration not stated)	inactive
COC(=O)Nc1nc2ccc(Sc3ccccc3)cc2[nH]1	inactive
O=[N+]([O-])c1cc(/C=N/Nc2nc(N3CCCCC3)nc(N3CCCCC3)n2)ccc1O	inactive
[O-][n+]1c2ccccc2c2n1CCCN=C2c1ccc(Cl)cc1	inactive
Cc1cnc(N=Nc2ccccc2)[nH]1	inactive
O=C(CSc1ccsc1[N+](=O)[O-])NCCc1ccccc1	inactive
CC(=O)O[C@@H]1[C@@H](OC(C)=O)[C@H](n2ccc3cc([N+](=O)[O-])ccc32)OC[C@@H]1OC(C)=O	inactive
Cc1cc(C)cc(Oc2ccc(NC(=O)C3CC=CCC3C(=O)O)cc2)c1 (configuration not stated)	inactive
Cc1ccc(CCN=c2c([N+](=O)[O-])nn(-c3ccccc3)n2O)cc1	inactive
O=[N+]([O-])c1ccc(-c2nc(C(Cl)Cl)c3ccccc3n2)cc1	inactive
CCCCCCCC(=O)N/N=C/c1ccc([N+](=O)[O-])o1	inactive
CCOc1cc(C=O)ccc1OCCn1c([N+](=O)[O-])cnc1C	inactive
O=C(CSc1ccsc1[N+](=O)[O-])NCCc1ccc(Cl)cc1	inactive
CC(=O)OCON[N+]([O-])=NC(C)C	inactive
COc1ccc(-n2nc([N+](=O)[O-])c(=NC3CCN(Cc4ccccc4)CC3)n2O)cc1	inactive
O=C(Cc1ccc([N+](=O)[O-])cc1)N/N=C/c1ccc([N+](=O)[O-])o1	5.21 µM (active)
Cc1onc(-c2ccccc2)c1C(=O)N(Cc1ccccc1)C(C)C	inactive
Cc1c(N=Nc2ccc(O)cc2)c(=O)n(-c2ccccc2)n1C	inactive

Compound	Potency
Cc1c[n+]([O-])ccc1[N+](=O)[O-]	inactive
O=[N+]([O-])c1ccc(CSc2nnc(-c3cccnc3)o2)cc1	inactive
CCn1nc(-c2ccc(C)cc2)nc2c(=O)n(C)c(=O)nc1-2	5.21 µM (active)
CCOC(=O)N/N=C\c1ccc([N+](=O)[O-])o1	inactive
O=c1c2c([N+](=O)[O-])cc([N+](=O)[O-])cc2nc2ccccn12	inactive
COc1nn(C(C)C(=O)N2N=C(C(F)F)CC2(O)C(F)F)cc1[N+](=O)[O-] (configuration not stated)	inactive
O=C(N/N=C\c1ccc([N+](=O)[O-])s1)c1cncc(Br)c1	7.36 µM (active)
O=C(c1ccc([N+](=O)[O-])o1)N1CCc2ccccc2C1	inactive
CC(=O)Oc1ccc2c(=O)c(Oc3ccccc3[N+](=O)[O-])coc2c1	inactive
Cc1ccc(S(=O)(=O)N2[C@@H](c3ccc(Cl)cc3)C(C(=O)O)=C[C@H]2CC2CCCC2)cc1	inactive
O=[N+]([O-])c1nn(-c2ccc3c(c2)OCCO3)n(O)c1=Nc1ccc(Cl)cc1	inactive
CC(C)CNC(=S)NC(=O)c1csc([N+](=O)[O-])c1	inactive
Cc1c(NC(=O)c2cc(-c3ccc(Cl)c(Cl)c3)on2)c(=O)n(-c2ccccc2)n1C	inactive
O=C(Nc1nc2c(F)cccc2s1)c1ccc([N+](=O)[O-])o1	inactive
Cc1ccc(S(=O)(=O)N2[C@@H](c3ccccc3)C(C(=O)O)=CC[C@H]2c2ccc3c(c2)OCO3)cc1	inactive
O=C(Nc1ccc2oc(-c3ccccc3F)nc2c1)c1ccc([N+](=O)[O-])o1	inactive
CCCCNC(=O)/C(=C\c1ccc([N+](=O)[O-])o1)NC(=O)c1ccccc1	inactive
Cc1oc2c(c1C(=O)N1CCOCC1)C(=O)c1ccccc1C2=O	4.65 µM (active)
O=C(NCC1CCCO1)c1ccc([N+](=O)[O-])o1 (configuration not stated)	inactive
O=C(Nc1ccc(N2CCCC2)c(Cl)c1)c1ccc([N+](=O)[O-])o1	7.36 µM (active)
COc1ccc(C(=O)C(C)OC(=O)CNC(=O)c2ccco2)cc1 (configuration not stated)	inactive
CC/C=C1/N=C2C(=O)N(C)C(=O)N=C2N(C)N1	3.29 µM (active)
O=C(Nc1cccc(Cl)c1N1CCOCC1)c1ccc([N+](=O)[O-])o1	inactive
COc1ccc(CC(=O)Nc2ncc([N+](=O)[O-])s2)cc1OC	inactive
